The text below walks through data of PubChem BioAssay (NCI).

Several values for one entry are separate records, joined by “and”; a condition that tells them apart may be missing. Equal entries are not always repeated. The panel holds about 83,000 compounds, 20% with a hit somewhere; the sample as a whole holds those more often.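 Testing used 96-well plates and a 48-hour single-concentration exposure. Example: -40 means 40% of the starting cells died.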 Values without a mark were called inactive. Activity calls are given as the source filed them. How the source made its calls: active means growth percent below 10; inactive means the rest.

Common to all, as to assay: NCI-60 one-dose screen, 48 h (100 = growth as untreated, 0 = no growth, -100 = all killed)
Holding throughout (settings): 10 µM unless noted

The subject of assay [1] is SR leukemia.
Assay [2] relates to RPMI-8226 leukemia.
The subject of assay [3] is OVCAR-8 ovarian.
The test system of assay [4] is OVCAR-5 ovarian.
Assay [5] deals with OVCAR-4 ovarian.
Assay [6] relates to SK-OV-3 ovarian.
Assay [7] concerns IGROV1 ovarian.
Assay [8] concerns OVCAR-3 ovarian.
Assay [9] concerns NCI/ADR-RES ovarian.
The test system of assay [10] is T-47D breast.
Assay [11] concerns BT-549 breast.
Assay [12] relates to MDA-MB-435 melanoma.
Assay [13] has as its system SW-620 colon.
The subject of assay [14] is MCF7 breast.
Assay [15] relates to HCT-116 colon.
Assay [16] deals with HCC-2998 colon.
In assay [17] the test system is KM12 colon.
Assay [18] has as its system HS 578T breast.

Take `C[N+]12CCC34C5=CC(=O)C(=O)C=C5[N+]5(C)C(=O)CC6OCC=C(C1)C(CC32)C6C45` (stereo unspecified): the growth in [1] was 92%; in assay [2] it was 102%; in assay [3], 99.5%; in [4] it was 106%; in [5], 101%; in [6], 99.9%. The growth in [7] was 96.9%; in assay [8], 103%; in assay [9], 114%; in assay [10] it was 107%; in [11], 127%; in [12], 103%. Besides, the growth in assay [13] is 111%; in [14] it was 95.7%; in assay [15], 114%; in assay [16], 106%; in assay [17], 104%.

In the case of `O=[N+]([O-])c1c(Cl)cc(Cl)c([N+](=O)[O-])c1Cl`, the growth in assay [1] is 69%; in assay [2], 90.2%; in assay [3], 94.7%; in assay [4] it was 115%; in assay [5], 112%; in assay [6] it was 111%. Also, the growth in [7] is 100%; in [18], 109%; in [9] it was 103%; in [10], 22.2%; in assay [11] it was 114%; in assay [13] it was 65.6%. The figures for the growth in [14], in assay [15] and in [17] were 45.9%, 88.5% and -2.82% (active), respectively.

With `N#CC(NC(=O)CCl)=C(Cl)Cl`, the growth in [1] is -18.2% (active); in assay [2], -22% (active); in [3], -39.3% (active); in assay [4], 44.4%; in assay [6], 88.5%; in assay [7], -38.6% (active). Also, the growth in assay [8] is -30.9% (active); in [18], 14.8%; in assay [9] it was 11.8%; in assay [10], -30% (active); in assay [11], 38.9%; in assay [12] it was 5.03% (active). Also, the growth in assay [13] was -50.1% (active); in assay [14] it was 18.5%; in [15], -41.4% (active); in assay [16], -6.64% (active); in [17], 56.8%.

As for `C/C(=C(\c1ccc(OCCN2CCOCC2)cc1)c1ccc(OC(=O)Cc2ccccc2)cc1)c1ccc(Cl)cc1`, the growth in assay [1] is 114%; in assay [2], 57.6%; in assay [3], 97.7%; in assay [4] it was 95.2%; in [5], 98.5%; in [6], 110%. Moreover, the growth is 106% in assay [7]; 95.8% in assay [8]; 104% in [18]; 95.8% in [9]; 78% in assay [10]; 91.4% in assay [12]. Moreover, the growth in assay [13] is 98.6%; in [14], 83.5%; in assay [15], 75.7%; in [16], 88.4%; in [17], 99.3%.

On to `Cc1cc[n+](CCc2ccccc2)cc1`, for which the growth in assay [1] is 101%; in [2] it was 115%; in assay [3], 95.7% and 99.1%; in [4], 88.3% and 116%; in [5] it was 90.3% and 104%; in assay [6], 116% and 115%. Also, the growth in [7] was 94.7% and 82.5%; in assay [18], 105%; in [9] it was 91.2% and 111%; in assay [10], 95.4% and 101%; in assay [11], 104% and 107%; in assay [12] it was 102% and 104%. The growth in [13] was 101% and 117%; in assay [14] it was 101% and 104%; in assay [15] it was 91.2% and 103%; in assay [16], 85.8% and 102%; in [17], 105% and 107%.

As to `CCOP(=O)(OCC)C(=O)N(CC)CC`, the growth in assay [1] is 91.2%; in [2] it was 89.2%; in [3], 96.1%; in assay [4] it was 111%; in assay [5], 96.5%; in [6] it was 104%. In addition, the growth in assay [7] was 112%; in [8], 109%; in assay [18], 101%; in assay [10] it was 96.3%; in assay [11], 95.1%; in assay [12], 97.8%. For the same compound, the growth in assay [13] is 99.6%; in assay [14], 95.2%; in assay [15], 104%; in [17], 98.2%.

As for `Cc1cc[c-]cc1.Fc1c[c-]c(-c2ccccn2)c(F)c1.[Pt+2].c1ccc([PH+](c2ccccc2)c2ccccn2)cc1`, the growth in assay [1] was 42.5%; in assay [2] it was 15.9%; in assay [3] it was 34%; in assay [4] it was 63.9%; in assay [5], 57.1%; in [6] it was 91.7%. The growth in assay [7] was 53.2%; in [8], 46.1%; in assay [18] it was 39.1%; in assay [9], 88.2%; in [10], 23.5%; in assay [12], 39.3%. Further, the growth in assay [13] was 45.6%; in [14] it was 38.9%; in assay [15], 35%; in assay [16] it was 83.2%; in assay [17], 52.4%.

As to `NC(=O)c1c(Br)c(Br)c(Br)c(Br)c1C(=O)O` (tested in a mixture with another compound), the growth in assay [1] is 52.6% and 86.2%; in [2], 101% and 97.9%; in assay [3], 97.5% and 96.6%; in [4], 94.5% and 97.3%; in [6], 113% and 102%; in [7], 124% and 110%. Besides, the growth was 111% and 112% in assay [8]; 114% and 115% in assay [18]; 104% and 96.8% in assay [11]; 92.5% and 102% in assay [12]; 97.5% and 105% in [13]; 79.5% and 88.8% in assay [14]. In addition, the growth in [15] is 97.8% and 105%; in [16] it was 104% and 103%; in assay [17], 103% and 102%.
